# Screening results (PubChem)
# Shown are actives, neighbours in structure and some others; about 3.5% of the full set was active somewhere.
# CD11b adhes enh: enhancers of human CD11b/CD18 binding to fibrinogen | K562 CD11b/CD18 adhesion to fibrinogen, ATPlite luminescence | 93,000 tested, 0.07% active | activation, % at 10 µM;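 active = 10 µM primary screen giving 50% or more activity, confirmed by 40% or more on retest at that dose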
# Target sequence (P05107 whole entry, looked up, other chains not shown): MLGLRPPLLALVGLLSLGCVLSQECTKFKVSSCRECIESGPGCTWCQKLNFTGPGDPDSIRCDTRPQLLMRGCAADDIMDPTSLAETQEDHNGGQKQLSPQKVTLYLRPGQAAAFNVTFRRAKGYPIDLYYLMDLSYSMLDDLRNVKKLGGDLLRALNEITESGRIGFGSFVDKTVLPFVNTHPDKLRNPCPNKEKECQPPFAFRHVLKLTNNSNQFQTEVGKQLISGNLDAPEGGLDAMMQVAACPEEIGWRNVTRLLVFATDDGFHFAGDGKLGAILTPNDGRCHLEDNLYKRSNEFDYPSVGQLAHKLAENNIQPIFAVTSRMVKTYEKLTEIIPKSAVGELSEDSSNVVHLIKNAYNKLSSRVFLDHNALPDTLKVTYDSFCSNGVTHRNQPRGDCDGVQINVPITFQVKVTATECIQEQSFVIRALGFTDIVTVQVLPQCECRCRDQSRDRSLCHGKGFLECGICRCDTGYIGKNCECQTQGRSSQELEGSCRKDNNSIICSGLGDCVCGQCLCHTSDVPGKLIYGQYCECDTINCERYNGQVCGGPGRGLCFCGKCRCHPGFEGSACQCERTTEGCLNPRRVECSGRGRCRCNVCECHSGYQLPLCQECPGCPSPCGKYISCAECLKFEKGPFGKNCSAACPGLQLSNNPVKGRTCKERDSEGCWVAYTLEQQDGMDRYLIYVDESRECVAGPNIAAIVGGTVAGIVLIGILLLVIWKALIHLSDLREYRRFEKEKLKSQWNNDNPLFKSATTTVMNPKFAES
# ERa coact inh: ER-alpha (human) coactivator binding inhibition; P03372; TR-FRET ER-alpha LBD / SRC-1 peptide, estradiol-bound; inhibition, % at 25.6 µM; 86,000 tested, 1.7% active; in the data active = inhibition above about 50%;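 also: 0% = receptor plus peptide control and 100% = peptide only without receptor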
# ERa coact pot: enhances coactivator binding to human estrogen receptor alpha. coactivator binding (% of control), % at 25.6 µM. 86,000 tested, 1.3% active. AID 639. TR-FRET ERalpha-LBD/SRC-Cy5 coactivator binding, 2 h; 100 = basal binding, no effect. P03372; in the data active = activity above about 200%;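 also: binding measured in presence of low estradiol as agonist stimulus; 0% = peptide alone without receptor and 100% = receptor with peptide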
# CD11b adhes inh: inhibitors of human CD11b/CD18 binding to fibrinogen; K562 CD11b/CD18 adhesion to fibrinogen, ATPlite luminescence; Mn2+ added to activate the integrin; inhibition, % at 10 µM; 93,000 tested, 0.54% active; AID 1497;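 active = primary inhibition of 50% or more at 10 µM, then 40% or more on retest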
# ERb SRC1 inh: ER-beta (human) coactivator binding inhibition; TR-FRET ER-beta LBD / SRC1-Cy5 peptide binding; receptor agonist-loaded with 1 µM estradiol; inhibition, % at 25.6 µM; 86,000 tested, 1.3% active; AID 633;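 active = compounds whose percent inhibition of the receptor-coactivator binding signal exceeds about 50% in the single-dose screen, limit read from the data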;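 also: 0% = receptor plus peptide wells without compound and 100% = peptide-only wells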
# FAK inh: inhibitors of human focal adhesion kinase; AID 727; 97,000 tested, 0.84% active; Q05397; biochemical FAK kinase activity assay; inhibition, %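 (tested at 7 µM)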;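 also: 0% = DMSO and 100% = reference compound high control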
# FAK inh conf: confirmation of human focal adhesion kinase (FAK) inhibitors. AID 794. 750 tested, 28% active. inhibition, % at 7 µM. shares compounds with FAK inh. FAK kinase biochemical inhibition assay
# Starred values were filed as active, the others as inactive; . = not tested or not shown; [ ] = another dose, or the depositor's remark. Rule as the data show it, unless noted: active = inhibition above about 19%; inactive = the rest.
SMILES,CD11b adhes enh,ERa coact inh,ERa coact pot,CD11b adhes inh,ERb SRC1 inh,FAK inh,FAK inh conf
Cc1oc(-c2ccccc2)cc1C(=O)Nc1cccc(C(=O)O)c1,-8,6,109,.,6,-2,.
Cc1ccc(Cn2c(=N)c(C(=O)NCc3ccco3)cc3c(=O)n4ccccc4nc32)cc1,.,83*[fluorescence artefact?],15,.,56*[fluorescence artefact?],40*,4
CC(=O)N1CCN(c2ccc(Nc3ncnc4c3oc3ccccc34)cc2)CC1,2,56*[fluorescence artefact?],34,40,61*[fluorescence artefact?],24*,16
Cc1ccc(C(=O)c2c(C)oc3c2C(=O)C(=O)c2ccccc2-3)cc1,.,-12,85,.,-8,21*,14
Cc1[nH]n(C(C)(C)C)c(=O)c1Sc1ccccc1,0,-13,120,12,-15,-2,.
O=C1C=C(Nc2ccccc2O)c2ccccc2C1=O,.,-9,113,.,-10,23*,15
Oc1ccc(N=Cc2ccc(-c3cccs3)s2)cc1,-4,33,34,0,62*[fluorescence artefact?],43*,2
Cc1ccc(C(=O)Nc2sc3c(c2C(=O)NCc2ccco2)CCCC3)cc1,37,7,141,4,10,-2,.
O=C(NCCCN1CCCCCC1)c1ccc(CS(=O)(=O)Cc2ccccc2F)o1,.,30,636*[fluorescence artefact?],.,40,25*,30*
CCCCC(=O)Nc1sc2c(c1C(N)=O)CCC2,1,-2,108,-26,-1,20*,12
CCOc1ccc2nc(SCC(=O)N3CCCCCC3)c(C#N)cc2c1,-1,7,191,6,17,25*,9
COc1ccc2c3c(cccc13)N(C)N=C2C,14,.,.,-29,.,34*,11
C=CCN1C(=O)/C(=C2/C(=O)N(CC(=O)O)c3ccccc32)S/C1=N/c1nccs1,10,.,.,2,.,22*,10
CCC1(CC)NC(=O)N(CC(=O)Nc2sc3c(c2C(N)=O)CCC3)C1=O,79,84*,28,-8,74*[fluorescence artefact?],28*,6
O=C(OCCN=C1NS(=O)(=O)c2ccccc21)c1cccnc1,-2,-4,95,-4,6,51*,28*
Cc1cc(NC(=O)c2cccc(S(=O)(=O)N3CCOCC3)c2)no1,1,7,78,-12,5,-5,.
CC(C)(C)c1nc(SCC(=O)Nc2ccc3c(c2)OCCO3)c2ccccc2n1,.,.,.,.,.,19*,8
COc1ccc(OC)c(NC(=O)CSc2nc3c(c(=O)n(C)c(=O)n3C)n2C)c1,-2,-1,73,-10,14,4,.
COc1ccc(-c2nc(-c3cccs3)c(-c3cccs3)[nH]2)cc1OC,-3,-4,114,13,0,22*,23*
CCOc1ccc(N=C2NC(=O)S/C2=C\c2ccc(Cl)cc2)cc1,-7,.,.,2,.,33*,51*
O=C(/C=C/c1ccc(O)cc1)c1ccc(NC2=C(N3CCCCC3)C(=O)c3ccccc3C2=O)cc1,13,.,.,24,.,30*,2
c1cncc(-c2nc(NCc3ccco3)c3ccccc3n2)c1,-2,-53,99,-4,5,19*,9
C/C(=N\NC(=O)c1[nH]c2c([N+](=O)[O-])cc(C)cc2c1-c1ccccc1)c1cccnc1,2,26,64,-4,16,20*,1
CC1CCC(C(C)C)C(OC(=O)CSc2nc(N)cc(=O)[nH]2)C1 (stereo not given),.,3,83,.,-8,-3,.
COc1ccc(C2C(C#N)=C(N)Oc3c2sc2nc(C)cc(C)c32)cc1 (stereo not given),-3,.,.,6,.,29*,10
SMILES,CD11b adhes enh,ERa coact inh,ERa coact pot,CD11b adhes inh,ERb SRC1 inh,FAK inh,FAK inh conf
CCOC(=O)Cc1csc(NC(=O)Cc2cccs2)n1,-11,90*[fluorescence artefact?],19,5,75*,19*,3
O=C(CCn1c(=O)oc2ccccc21)NCCCN1CCCC1=O,1,-5,108,-44,-7,.,.
O=C(CC1CCCC1)OCn1nnc2ccccc2c1=O,2,16,121,1,-2,.,.
Cc1ccccc1NC(=O)/C=C/c1cccc(C(F)(F)F)c1,-1,.,.,23,.,0,.
O=C(Oc1ccc(-n2cnnn2)cc1)c1ccco1,0,7,114,38,2,1,.
Oc1c(C(Nc2nc3ccccc3s2)c2ccco2)ccc2cccnc12 (stereo not given),21,0,105,-5,3,2,.
COc1cc(OC)cc(-c2cc3nc(C)c(CCC(=O)O)c(=O)n3[nH]2)c1,-1,.,.,2,.,-5,.
O=C(Nc1cccc(Cl)c1)ON=C1c2ccccc2-c2ccccc21,1,.,.,-5,.,39*,5
N#Cc1c(SCC(N)=O)nsc1SCc1ccc(Cl)cc1,10,1,79,-12,0,-5,.
CCOC(=O)c1cnc2c(-c3ccccc3)cnn2c1N,-6,0,128,67,-1,29*,0
COc1cc(NC(=O)N[C@H](C(=O)O)C(C)C)cc(OC)c1,-3,1,108,12,7,-6,.
Cc1ccc(NC(=O)c2noc3c2CCCCC3)cc1,-3,-6,125,-2,-11,3,.
O=C(Nc1ccc(F)cc1)c1cccc2c1C(=O)N(Cc1ccccn1)C2,-2,10,77,-8,21,3,.
O=c1c2ccccc2nc2ccc(NCc3ccco3)nn12,-5,36,68,-20,47,23*,1
COc1ccc(Cn2nnnc2C(c2cccs2)N2CCN(c3ccc([N+](=O)[O-])cc3)CC2)cc1 (stereo not given),-1,-1,96,-14,-2,2,.
Cc1cc(C)cc(OCC(=O)Nc2ccc(N3CCCC3)cc2)c1,73,97*[fluorescence artefact?],3,-11,71*,39*,40*
OCC1CCCN(Cc2ccc(-c3ccccc3)cc2)C1 (stereo not given),.,-9,103,.,1,9,.
O=C(Cc1cccs1)Nc1ccc(-c2nnn(CC(=O)N3CCOCC3)n2)cc1,0,96*[fluorescence artefact?],16,-8,93*,25*,4
COCCCn1cnc2c(c1=O)c1nc3ccccc3nc1n2CCc1ccccc1,-6,.,.,-3,.,0,.
CCN1C=CC(=C2C(=O)c3ccccc3C2=O)C=C1,.,-10,101,.,-6,36*,11
CCCCn1nnc(NC(=O)Cc2ccc(Cl)cc2)n1,13,2,94,-2,-3,0,.
